Bioassay records from PubChem BioAssay.
Hits are enriched below; roughly 3.6% of the tested compounds scored in any of these assays.
TWEAK-Fn14 inh = blocks TWEAK-Fn14 interaction in a reporter cell assay; inhibition, % at 10 µM; TWEAK-stimulated Fn14 reporter cells, luciferase luminescence, 8 h; 2% of 360,000 active; AID 1159606; in the data active = inhibition above about 50%
TROY NFkB inh = TROY signaling inhibition | Q293 LMP1-TROYcd NF-kB luciferase reporter, 4 h | inhibition, % at 10 µM | 0.98% of 360,000 active;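 active = compounds whose plate-normalised and pattern-corrected inhibition of the luciferase reporter signal at the single screening dose is 50% or more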
HSF1 inh = HSF1 inhibition | NIH3T3-HGL HSE-luciferase, MG132-induced, luminescence 8 h; hits give low values | activity change, negative = inhibition, % at 7.5 µM (by protocol) | 0.77% of 300,000 active;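 active = more than half of replicate wells show activity change below -50%, luminescence cut by over half; inconclusive = some wells, but at most half, below -50%; inactive = no replicate well below -50%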;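 note: luciferase reports HSF-1 transcriptional activity via heat shock element; 0% = median of DMSO wells and -100% = zero luminescence signal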
LMP1 NFkB inh = reduces LMP1-driven NF-kappaB luciferase signal; LMP1-induced NF-kappaB luciferase reporter cells, luminescence; inhibition, % at 12.5 µM; 0.69% of 350,000 active; in the data active = inhibition above about 41%; inconclusive = no clear call, values can overlap the other calls;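 note: 0% = neutral control wells and 100% = reference inhibitor control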
LGR2 antag = blocks bursicon-induced cAMP signaling via Drosophila LGR2. HEK293 LGR2, CRE-luciferase, bursicon-stimulated, 4 h. inhibition, % at 9.99 µM. 0.35% of 380,000 active. AID 720647;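 active = drop in luminescence signal, shown as inhibition above about 50% in the replicate tests, limit read from the data, passing the limit was not always enough; inconclusive = probably only some replicates passing the limit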;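 note: agonist challenge used bursicon conditioned medium at about half maximal strength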
HSF1 activator = increases HSF-1 driven luciferase reporter signal; NIH3T3-HGL HSF-1 luciferase reporter, MG132, 8 h; 100% = twice DMSO control signal; activation, % at 9 µM; 1.7% of 300,000 active;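 active = mean replicate activation of at least 50% with a set share of replicates each reaching 50%; inconclusive = only one of those two conditions met; inactive = mean below 50% and too few replicates reaching it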;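 note: 0% = median of the neutral control wells and 100% = twice that signal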
* = called active by the depositor; ? = inconclusive; / = not tested or not shown; ! = a repeat was not active.

SMILES	TWEAK-Fn14 inh	TROY NFkB inh	HSF1 inh	LMP1 NFkB inh	LGR2 antag	HSF1 activator
CNc1cc(Cl)c2nonc2c1[N+](=O)[O-]	-2	89*	113	23	104*	168*
CCCCCn1c(NC(=O)c2ccco2)c(C(=O)OCC)c2nc3ccccc3nc21	81*	62*	18	8	/	40
CC(Cc1ccccc1)NCC(=O)Nc1cc(N(C)C)nc2ccccc12 (stereo unspecified)	-17	3	24	30	7	58*
C=CCn1c(O)c(C(C)=NC2CCN(Cc3ccccc3)CC2)c(=O)[nH]c1=O	2	10	-88*	/	/	-91
CSCCC(c1nnnn1C1CCCC1)N1CCC(n2c(=O)[nH]c3ccccc32)CC1 (stereo unspecified)	-3	6	/	/	37	/
COc1ccc(-c2ccc([C@H]3[C@H](CO)N4CCCCN(C(=O)Cc5ccccc5)C[C@@H]34)cc2)cc1	/	/	/	/	8	/
COC(=O)[C@H]1[C@H](CO)[C@H]2Cn3c(ccc(-c4ccc(OC)cc4)c3=O)[C@@H]1N2C(=O)c1ccccc1F	/	/	/	/	-4	/
CN1CCN(c2ccc([N+](=O)[O-])c3no[n+]([O-])c23)CC1	104*	-8	5	76*	105*	28
COc1cc(Br)cc(CN2CCN(C)CC2)c1O	-5	0	/	3	/	/
CC(=O)O[C@H]1C[C@@H]2OC3C=C(C)CCC3(C)[C@@]1(C)[C@@]21CO1 (stereo partly specified)	97*	78*	/	91*	102*	/
COc1ccc(Br)cc1CN1CCN(CCO)CC1	-1	0	-87*	-10	/	-89
COc1ccc(/C=N\N=C(N)N)cc1	13	-2	-3	0	29	-11
CC(C)CNC(=O)c1c(N)n(Cc2ccco2)c2nc3ccccc3nc12	38	16	30	1	/	56*
NC(N)=N/N=C/c1ccc(N(c2ccccc2)c2ccccc2)cc1	12	69*	8	4	52*	30
Cc1cc([N+](=O)[O-])c(Cl)cc1NC(=O)C(C)C	4	-1	-5	-1	0	-22
CN(Cc1cccc(-c2ccncc2)c1)C(=O)Oc1ccccc1Cc1ccccc1	93*	66*	/	/	/	/
Cc1nc2cc(OC(=O)N(C)Cc3cccc(-c4ccncc4)c3)ccc2s1	93*	66*	/	/	/	/
CN(C)Cc1c[nH]c2ccccc12	18	-13	/	8	-3	/
C[C@H]1CCC[C@H](O)CCCCCc2cc(O)cc(O)c2C(=O)O1	31	10	5	-7	0	19
O=C(O)[C@H]1[C@H](CO)[C@H]2Cn3c(ccc(-c4ccncc4)c3=O)[C@@H]1N2C(=O)C1CCCCC1	/	/	/	/	11	/
CNC(=O)Nc1ccc(C(=O)N/N=C\C23CC[C@@H](O)CC2(O)CC[C@@H]2[C@@H]3CCC3(C)C(C4=CC(=O)OC4)CCC23O)cc1 (stereo partly specified)	4	-6	-4	-2	6	-2
CC=Cc1ccc2n(c1=O)C[C@H]1[C@H](CO)[C@@H](C(=O)N(C)C)N[C@@H]21 (mixture of isomers)	/	/	/	/	-6	/
COc1ccc(/C=C/C(=O)c2c(O)n(CCC3=CCCCC3)c(=O)[nH]c2=O)cc1	46	16	-29	-8	-1	-47
OCC1(CO)COC(c2cccnc2)N1 (stereo unspecified)	6	0	18	-3	/	66*
O=C1NC(=O)N(Cc2ccccc2)C(=O)/C1=C\C=C\c1ccco1	11	-7	32	-38	14	71*
SMILES	TWEAK-Fn14 inh	TROY NFkB inh	HSF1 inh	LMP1 NFkB inh	LGR2 antag	HSF1 activator
O=C(Cc1ccncc1)N1CCCCN2[C@H](C1)[C@H](c1ccc(C#CC3(O)CCCC3)cc1)[C@@H]2CO	/	/	/	/	-3	/
O=C(Cc1ccccn1)N1CCCCN2[C@H](C1)[C@@H](c1ccc(-c3ccccc3F)cc1)[C@@H]2CO	/	/	/	/	-8	/
Cc1cc(OCC(=O)N2CCC(C(N)=O)CC2)c2c3c(c(=O)oc2c1)CCCC3	91*	5	-1	1	/	0
C[C@H]1CCC[C@@H](O)CCC/C=C/c2cc(O)cc(O)c2C(=O)O1	59*	20	3	21	38	6
Cn1c(=O)n(CC(=O)N2CCC3(CC2)OCCO3)c(=O)c2ccccc21	8	-9	-9	-7	/	6
CC(=O)OC1CC(OC2C(O)CC(OC3C(O)CC(OC4CCC5(C)C(CCC6C5CC(O)C5(C)C(C7=CC(=O)OC7)CCC65O)C4)OC3C)OC2C)OC(C)C1OC1OC(CO)C(O)C(O)C1O (stereo unspecified)	78*	36	/	83*	88*	/
CCn1nc(-c2ccccc2)nc2c(=O)n(C)c(=O)nc1-2	18	-1	/	-4	/	/
Nc1cncc(C(=O)O)c1	-7	0	-11	61*!	7	1
COC(=O)[C@@H]1[C@@H](CO)[C@@H]2Cn3c(ccc(-c4ccccc4F)c3=O)[C@H]1N2Cc1ccncc1	/	/	/	/	-18	/
CC1Oc2cc3c(-c4c(O)cc(O)c5c(O)c6c(cc45)OC(C)C(C)C6=O)c(O)cc(O)c3c(O)c2C(=O)C1C (stereo unspecified)	68*	12	-8	29	/	-3
C[C@]12CC[C@@H]3c4ccc(O)c(O)c4CC[C@H]3[C@@H]1CC[C@@H]2O	55*	17	13	-32	31	13
COC(=O)[C@H]1[C@H](CO)[C@H]2Cn3c(ccc(C4=CCCCC4)c3=O)[C@@H]1N2CC1CCCCC1	/	/	/	/	-3	/
CC12CCC3C(CC=C4CC(O)CCC43C)C1C/C(=C\N1CCCC1)C2=O (stereo unspecified)	/	/	36	/	/	63*
CC1CCOC(=O)C=CC=CC(=O)OC2CC3OC4C5OC5(C)C(O)CC4(COC(=O)C1O)C2(C)C31CO1 (stereo unspecified)	103*	86*	/	87*	104*	/
COc1ccc(C(=O)C2CCCN(Cc3ccc(C)s3)C2)c(OC)c1 (stereo unspecified)	-14	12	33	1	0	63*
Cc1cc(N(CCCl)CCCl)ccc1C=NNC(=O)Cc1cc(=O)oc2cc(O)ccc12	3	16	/	35	-2	/
C=CCn1c(O)c(C(C)=NC2CC2)c(=O)[nH]c1=O	12	-3	5	-1	/	15
CC(C)CCNC(=O)c1c(N)n(Cc2ccc3c(c2)OCO3)c2nc3ccccc3nc12	49	60*	17	-16	/	20
O=C1NC(=O)C(=Cc2ccc(-c3ccc(S(=O)(=O)N4CCOCC4)cc3)o2)C(=O)N1	5	-14	1	-15	/	-10
CCN1[C@@H]2c3ccc(-c4cccc(C(=O)N(C)C)c4)c(=O)n3C[C@H]1[C@H](CO)[C@H]2C(=O)OC	/	/	/	/	0	/
O=C1NC(=O)C(=Cc2ccc(-c3ccc(Cl)cc3)o2)C(=O)N1	80*	56*	9	1	/	-2
Oc1c(Cl)cc(Cl)cc1CN1CCN(Cc2ccccc2)CC1	-2	29	12	-2	2	-1
